This assay in a line: qHTS assay for re-activators of p53 using a Luc reporter: Hit Validation with no p53 Expressed. In a few lines: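 Without p53 expression, cells (1000/well, Opti-MEM + 10% FBS) were exposed 24 h at 37 deg C to compounds in a 1:5 series from 10 mM stock (top 46.1 µM in well). Luminescent signal read 10 min after Amplite addition; actives flag unspecific activation.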
Background: In qHTS, concentration-response curves come from the screen itself.

Each structure is given as a SMILES string. Records with an inconclusive call do not appear. Entries that show only a call come without a potency. Active and inactive are the calls of the source. Calls follow the shape of the dose curve; as a rule, active = well fitted activation curve with a large enough effect; inconclusive = small, poorly fitted or top-dose-only effect; inactive = no such curve, though single readings can be large or run the other way.

In the case of `N#Cc1nc(COc2ccccc2)oc1N1CCOCC1`, the Potency result was “inactive”.

As to `CCCS(=O)(=O)N1CCC(C(=O)NCCN(CC)c2ccccc2)CC1`, the Potency result was “inactive”.

Regarding `Cc1cccc(NC(=O)c2cnc3ccccn3c2=O)c1`, the Potency result was “inactive”.

On to `O=C(NCC(=O)N1CCN(c2ncccn2)CC1)c1ccc(F)cc1`, for which the Potency entry is “inactive”.

On to `COc1ccc(CCC(=O)NC(C)C2CCCO2)cc1` (stereo not given), for which the Potency entry was “inactive”.

In the case of `N#C/C(=C/c1cccnc1)c1ccccc1`, the Potency entry was “inactive”.

Consider `O=C(Oc1ccccc1/C=C\C(=O)c1cc2ccccc2o1)c1cccc(F)c1`, for which the Potency result was “inactive”.

Take `CN=c1scc(-c2cccs2)n1/N=C/c1ccc(O)c(O)c1O`: the Potency result is “inactive”.

Regarding `Cc1cccc2nc(CNc3ccc(F)cc3)cn12`, the Potency result is “inactive”.

With `O=C(CN1C(=O)NC2(CCCc3ccccc32)C1=O)c1ccc(F)cc1` (stereo not given), the Potency result was “inactive”.

For `O=C(Nc1cccc(N=Cc2cc(Cl)cc(Br)c2O)c1)c1ccco1`, the Potency entry was “inactive”.

`Cc1cc(CC(C)C)n(-c2nc3ccccc3c(=O)n2OCC(N)=O)n1`: the Potency entry is “inactive”.

On to `NNC(=O)c1cccc(O)c1`, for which the Potency result is “inactive”.

`COc1ccc(N(C(=O)Nc2ccc(Cl)cc2)C2=NCCC2)cc1`: the Potency result was “inactive”.

As to `NS(=O)(=O)c1ccc(CCNCc2cccnc2)cc1`, the Potency result is “inactive”.

`O=C(Nc1ccc2c(c1)CCC2)c1ccccc1F`: the Potency result is “inactive”.

Take `O=C(CNC(=O)c1cccc(F)c1)N/N=C/c1cc(Br)ccc1OC(=O)/C=C/c1ccco1`: the Potency result was “inactive”.

In the case of `COc1cc(NC(=O)C(C)C)ccc1NC(=O)c1ccco1`, the Potency entry is “inactive”.

Consider `Cc1cc(C)c2nc(NNC(=O)c3ccc(S(=O)(=O)N4CCCC(C)C4)cc3)sc2c1` (stereo not given), for which the Potency result was “inactive”.

As for `COCC(C)NC(=O)C1CC(=O)N(c2ccc(C)cc2)C1` (stereo not given), the Potency entry was “inactive”.

The values are drawn from PubChem BioAssay AID624331 (National Center for Advancing Translational Sciences (NCATS), 2012).
